# Source: PubChem BioAssay
# Calls of active or inactive are those of the source.
# Columns and labels:
# [1] = compounds binding Alexa647 anti-His antibody – biochemical, small-molecule microarray, 635 nm fluorescence, artefact control for SMM control protein annotation, primary screen (AID 1128); conditions: higher = more signal;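 also: score merges feature fluorescence with signal-to-noise for each printed compound spot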
# [2] = system: Human papillomavirus type 1a E7 protein (residues 1-88); assay: HPV1a E7 small-molecule binders, primary screen, biochemical, small-molecule microarray, residues 1-88, 635 nm (AID 1129); conditions: small-molecule microarray binding, fluorescence 635 nm; higher = more signal
# [3] = biological target: Focal adhesion kinase 1 (Homo sapiens) (UniProt Q05397); assay: PTK2 protein binding on printed compound slides – biochemical, small-molecule microarray, 635/667 nm fluorescence, BSA, DTT, primary screen (AID 1130); conditions: 635 nm fluorescence, higher = more signal;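 also: composite of spot emission at 667 nm and signal to noise over triplicate slides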
# [4] = system: Fibrinogen (Alexa647-labelled); assay: Alexa647-fibrinogen binding to printed small molecules – biochemical, small-molecule microarray, 635/667 nm fluorescence, artefact control for SMM control-protein annotation, profiling panel (AID 1131); conditions: fibrinogen-A647 binding fluorescence, higher = more signal;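 also: z-score merges 667 nm fluorescence with per-spot signal-to-noise over triplicate slides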
# [5] = biological target: Follistatin (Homo sapiens) (UniProt P19883); assay: FST protein binding to printed compounds – biochemical, small-molecule microarray, 635/667 nm fluorescence, primary screen (AID 1132); conditions: 635 nm fluorescence, higher = more signal
# [6] = biological target: Fibroblast growth factor 2 (Homo sapiens) (UniProt P09038); assay: basic fibroblast growth factor binding to printed compounds – biochemical, small-molecule microarray, 635/667 nm fluorescence, primary screen (AID 1133); conditions: FGF2, fluorescence 635/667, higher = more signal
# [7] = JC-1 mitochondrial potential readout, lung cancer cells – cell-based, A549, JC-1 fluorescence, basal, 24 h, 100 nL, profiling panel (AID 1138); conditions: higher = more signal;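 also: A549 lung adenocarcinoma cells under basal conditions with no added stimulus; test concentration not given here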
# Lefty1 = Lefty1 protein binding to printed compounds – biochemical, small-molecule microarray, 635/667 nm fluorescence, primary screen (AID 1139); conditions: fluorescence 635/667, higher = more signal
# [8] = system: wheat germ agglutinin (Triticum aestivum), Alexa647-labelled; assay: Alexa647-WGA lectin binding to printed small molecules – biochemical, small-molecule microarray, 635/667 nm fluorescence, artefact control for SMM control-protein annotation, profiling panel (AID 1140); conditions: WGA-A647 binding, 635 nm fluorescence, higher = more signal;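 also: score merges 667 nm feature emission with signal to noise over triplicate slides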
# [9] = biological target: Luciferin 4-monooxygenase (Photinus pyralis) (UniProt P08659); assay: inhibition of purified Photinus pyralis luciferase – biochemical, luminescence, purified enzyme, 2006 set, primary screen (AID 1141); conditions: purified firefly luciferase, SteadyGlo luminescence, 30 min; higher = more signal, called active from +8 up or from −8 down;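 also: cell-free assay with purified firefly luciferase at 100 ng per well in PBS; test concentration not given here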
# Luciferin 4-monooxygenase (Photinus pyralis), sequence (P08659 whole entry, looked up): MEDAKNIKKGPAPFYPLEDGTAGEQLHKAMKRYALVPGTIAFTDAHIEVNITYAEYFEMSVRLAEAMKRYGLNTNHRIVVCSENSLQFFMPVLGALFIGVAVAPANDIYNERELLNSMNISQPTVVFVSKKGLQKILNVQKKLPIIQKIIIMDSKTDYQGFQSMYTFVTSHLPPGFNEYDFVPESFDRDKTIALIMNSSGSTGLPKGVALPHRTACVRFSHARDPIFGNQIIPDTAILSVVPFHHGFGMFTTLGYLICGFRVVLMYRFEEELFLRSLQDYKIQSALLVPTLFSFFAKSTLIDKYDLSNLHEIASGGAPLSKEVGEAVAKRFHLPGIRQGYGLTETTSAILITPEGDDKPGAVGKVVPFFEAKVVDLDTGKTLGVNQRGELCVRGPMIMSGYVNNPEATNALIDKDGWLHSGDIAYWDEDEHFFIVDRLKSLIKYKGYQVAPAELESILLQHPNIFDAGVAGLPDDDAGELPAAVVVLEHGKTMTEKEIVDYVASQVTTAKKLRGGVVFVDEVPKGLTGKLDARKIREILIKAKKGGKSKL
# Fibroblast growth factor 2 (Homo sapiens), sequence (P09038 whole entry, looked up): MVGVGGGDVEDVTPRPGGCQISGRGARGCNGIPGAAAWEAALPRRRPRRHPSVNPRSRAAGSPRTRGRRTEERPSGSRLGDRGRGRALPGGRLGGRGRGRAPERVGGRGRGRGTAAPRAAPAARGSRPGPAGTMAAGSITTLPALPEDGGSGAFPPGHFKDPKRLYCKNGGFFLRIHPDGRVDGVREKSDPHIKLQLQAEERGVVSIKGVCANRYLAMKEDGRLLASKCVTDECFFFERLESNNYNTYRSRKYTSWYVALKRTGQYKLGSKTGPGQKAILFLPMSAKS
# Follistatin (Homo sapiens), sequence (P19883 whole entry, looked up): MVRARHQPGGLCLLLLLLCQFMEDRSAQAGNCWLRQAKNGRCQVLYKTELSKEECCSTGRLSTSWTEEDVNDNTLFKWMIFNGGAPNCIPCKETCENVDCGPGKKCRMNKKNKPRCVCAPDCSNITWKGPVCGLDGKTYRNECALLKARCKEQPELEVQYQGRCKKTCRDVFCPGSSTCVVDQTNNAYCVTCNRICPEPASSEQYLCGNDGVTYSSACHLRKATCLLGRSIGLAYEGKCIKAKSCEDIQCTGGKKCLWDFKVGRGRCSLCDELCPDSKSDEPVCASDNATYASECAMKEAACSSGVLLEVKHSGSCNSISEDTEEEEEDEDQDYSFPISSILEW
# Focal adhesion kinase 1 (Homo sapiens), sequence (Q05397 whole entry, looked up): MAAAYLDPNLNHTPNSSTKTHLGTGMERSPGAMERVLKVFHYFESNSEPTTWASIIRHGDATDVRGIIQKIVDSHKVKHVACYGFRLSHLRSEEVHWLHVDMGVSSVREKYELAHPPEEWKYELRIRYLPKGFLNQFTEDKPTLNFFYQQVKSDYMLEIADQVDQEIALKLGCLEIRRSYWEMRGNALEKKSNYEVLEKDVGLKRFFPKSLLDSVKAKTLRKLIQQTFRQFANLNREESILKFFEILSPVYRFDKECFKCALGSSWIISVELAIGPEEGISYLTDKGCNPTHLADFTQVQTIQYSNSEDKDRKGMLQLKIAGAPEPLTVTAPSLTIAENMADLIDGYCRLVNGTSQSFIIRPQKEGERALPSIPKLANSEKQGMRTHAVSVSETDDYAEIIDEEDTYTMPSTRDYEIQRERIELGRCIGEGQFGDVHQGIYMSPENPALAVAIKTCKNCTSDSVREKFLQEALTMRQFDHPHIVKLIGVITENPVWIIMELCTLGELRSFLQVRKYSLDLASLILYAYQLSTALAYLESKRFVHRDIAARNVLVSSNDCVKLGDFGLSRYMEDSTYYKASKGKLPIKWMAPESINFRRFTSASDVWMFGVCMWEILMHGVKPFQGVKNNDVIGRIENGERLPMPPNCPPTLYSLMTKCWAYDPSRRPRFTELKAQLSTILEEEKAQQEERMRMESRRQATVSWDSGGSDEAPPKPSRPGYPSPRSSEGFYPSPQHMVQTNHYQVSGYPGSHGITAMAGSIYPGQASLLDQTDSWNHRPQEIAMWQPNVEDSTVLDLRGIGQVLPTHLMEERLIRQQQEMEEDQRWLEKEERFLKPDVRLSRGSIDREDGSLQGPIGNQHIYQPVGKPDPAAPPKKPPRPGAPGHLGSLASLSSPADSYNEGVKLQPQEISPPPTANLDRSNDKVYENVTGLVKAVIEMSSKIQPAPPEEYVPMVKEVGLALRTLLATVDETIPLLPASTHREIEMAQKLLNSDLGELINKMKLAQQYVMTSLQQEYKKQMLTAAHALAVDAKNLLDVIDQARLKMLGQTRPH
SMILES,composite z-score [1],composite z-score [2],composite z-score [3],composite z-score [4],composite z-score [5],composite z-score [6],z-score [7],composite z-score (Lefty1),composite z-score [8],z-score [9]
COCCOC(=O)N1C(=O)[C@@]2(c3cc(C#CC4(O)CCCCCC4)ccc31)[C@H](C(=O)N1CCN(c3ncccn3)CC1)[C@H]1C(=O)O[C@H](c3ccccc3)[C@H](c3ccccc3)N1[C@@H]2c1ccccc1OCCO,1.29,1.18,1.1,0.821,1.28,1.37,-1.04,0.883,0.321,-0.348 (inactive)
COc1ccc([Si](C)(C)[C@H]2[C@H](CC(=O)N3CCC[C@H]3CO)O[C@@]3(C(=O)N(Cc4ccc(N5CCC5=O)cc4)c4ccccc43)[C@@H]2C)cc1,1.54,1.19,0.559,0.898,1.35,1.73,1.51,1.56,0.211,-0.509 (inactive)
CC(C)C[C@@H]1NC(=O)[C@H]2C[C@@H](C(=O)NCCCCCN)[C@@H](c3cccc(OCCO)c3)N2C1=O,1.22,0.334,-0.0639,0.133,-0.214,0.181,0.34,-0.813,0.817,-1.07 (inactive)
CCOC(=O)C1=C[C@@H](C(C)(C)C)N(S(=O)(=O)c2ccc(C)cc2)[C@H]1c1cccc(Cl)c1,1.07,1.22,2.77,0.862,0.677,0.556,2.42,1.26,1.01,1.24 (inactive)
C=C(COC)C(=O)CC[C@@H](OC(=O)c1cccnc1)c1ccccc1OCCO,2.06,0.284,-0.54,0.555,0.974,1,-0.0536,0.139,0.287,-5.44 (inactive)
C=C(C)C1CCC(C(O)C2C=CC3C(=O)N(C)C(=O)C3N2Nc2cc(OC)c(OC)c(OC)c2)CC1 (stereo not given),1.23,1.24,0.573,0.723,1.31,0.425,0.444,0.677,0.504,-1.07 (inactive)
C=C(C)[C@@H]1CC=C(C(O)C2C=CC3C(=O)N(c4ccccc4)C(=O)C3N2Nc2ccc(C#N)cc2)CC1 (stereo not given in full),0.526,1.26,0.423,0.999,1.25,0.13,-0.517,0.0839,1.32,-0.251 (inactive)
CCN(CC)c1ccc(N2CC=CC34O[C@@H]5C=CCCOC(=O)C5[C@H]3C(=O)N(CCO)[C@@H]4C2=O)cc1 (stereo not given in full),-0.827,-1.74,-0.491,-1.21,-0.722,-1.01,0.108,-1,-0.553,-0.643 (inactive)
COc1cc2c(cc1O)C(c1ccc(CN3CCCC3)cc1)N(C)CC2 (stereo not given),-1.52,-2.03,-0.489,0.109,-0.843,-0.324,0.563,-1.17,0.434,-0.831 (inactive)
C=C(COC)/C(=C/C[C@@H](OC(=O)c1ccncc1)c1ccccc1OCCO)c1cc(C(=O)OC)ccc1OC,-1.25,-0.975,-0.478,-1.5,0.249,-0.203,2.02,-0.247,-1.12,-2.4 (inactive)
CCCCCN1CC=CC23O[C@@H]4C=CCOC(=O)[C@@H]4[C@H]2C(=O)N(CCO)[C@@H]3C1=O (stereo not given in full),1.58,-0.22,0.0763,-1.05,-0.693,-0.903,-0.222,-0.306,-0.324,0.056 (inactive)
C=CCNC(=O)[C@H]1[C@@H]2C(=O)O[C@@H](c3ccccc3)[C@@H](c3ccccc3)N2[C@@H](c2ccc(O)cc2)[C@]12C(=O)N(C(=O)OCCOC)c1ccc(C#CCC(C(=O)OC)C(=O)OC)cc12,0.724,1.13,0.439,0.858,1.32,1.5,-1.74,0.836,0.856,0.315 (inactive)
COC(=O)c1c2oc(c1C(=O)OC)C(=O)N1CCC[C@H]1Cn1nncc1CN(Cc1ccccc1)C(=O)N[C@H](CO)CC2,0.328,-0.243,0.291,0.676,0.423,1.04,0.39,0.783,0.18,-1.29 (inactive)
NCCCCCNC(=O)[C@H]1C[C@H]2C(=O)N[C@@H](Cc3ccccc3)C(=O)N2[C@H]1c1ccc(O)cc1,1.61,0.756,-0.506,0.94,1.4,0.169,-0.421,0.765,0.81,-1.35 (inactive)
CN(C)C(=O)[C@@]1(Cc2ccccc2N=[N+]=[N-])N=C(c2ccc(OCCCO)cc2)O[C@H]1c1ccccc1,1.78,1.25,0.235,0.992,1.15,1.37,-0.238,-0.442,1.22,-2.17 (inactive)
CCOC(=O)C1=C[C@@H](C(C)(C)C)N(S(=O)(=O)c2ccc(C)cc2)[C@H]1c1ccc(C)cc1,0.505,1.16,-0.115,0.958,1.29,0.949,4.52,1.12,0.764,0.715 (inactive)
